Measured values published in PMC4552634, “A New Set of Chemical Starting Points with Plasmodium falciparum Transmission-Blocking Potential for Antimalarial Drug Discovery” (PLoS ONE, 2015).
Read-outs that look alike come from different tables or passages of the source. Out of some 13,000 compounds screened, about 3,200 (25%) showed an effect of 50% or more. Some of the results follow.

Tested on: P. falciparum stage V gametocytes
Design: BacTiter-Glo ATP luminescence viability of purified stage V gametocytes in 384-well plates, per cent inhibition versus DMSO
Settings: 48 h, 5 µM, inhibitor

Structure (SMILES)	% Inhibition [%]	% Inhibition (% Inhibition) [%]
COc1cc(NC(=O)/C=C/c2cc(F)cc(F)c2F)cc(OCCN2CCC(O)(c3ccccc3)CC2)c1 [TCMDC-140936]	-10.33	
COc1cc(NC(=O)c2cc3c(C)nn(-c4cccc(C(F)(F)F)c4)c3s2)cc(OC)c1OC [TCMDC-123615]	-65.38	
CC(C)CCN(Cc1cncn1Cc1cccc(Cl)c1)C(=O)c1cncc(-c2ccccc2)c1 [TCMDC-132465]	21.61	
O=C(/C=C/c1ccc(Cl)c(Cl)c1)NCCCCCCN1CCN(C(=O)Nc2ccc(F)c(Cl)c2)CC1 [TCMDC-135833]	-83.03	
COc1cc(N(C)Cc2cnc3nc(N)nc(N)c3n2)cc(OC)c1OC [TCMDC-137363]	43.25	
Cc1cccc(CNc2nc(C)cc(NCCC(=O)NCCOc3ccccc3)n2)c1 [TCMDC-134884]	13.93	
COc1ccc(CNC2CCN(C)CC2)cc1-c1ccc(S(=O)(=O)NCCN2CCCC2)s1 [TCMDC-132259]	103.7	
Cc1[nH]c2cc(F)ccc2c1C1=CCN(CCCCC2(C)C(=O)Nc3ccccc32)CC1 (stereo not shown) [TCMDC-141003]	-43.4	
O=C(Nc1ccc(Cl)c(Cl)c1)C1CCC(=O)N1[C@@H](Cc1ccccc1)C(=O)NCCc1ccc(Cl)cc1 (stereo partly shown) [TCMDC-141411]	6.201	
Cc1cccc2c(/C=C/C(=O)NC3CCC(CCN4CCc5ccc(C#N)cc5CC4)CC3)c[nH]c12 (stereo not shown) [TCMDC-139665]	43.65	
CN(Cc1cccc(F)c1)C1CCN(c2cc(NC(=O)c3ccc(F)cc3)ccn2)C1 (stereo not shown) [TCMDC-135004]	-24.42	
CCN(CC)S(=O)(=O)c1ccc(C(=O)Oc2ccccc2N(Cc2ccc(OC)cc2)C2=NS(=O)(=O)c3ccccc32)cc1 [TCMDC-125657]	32.63	
Cc1[nH]c(C)c(-c2ccc(S(=O)(=O)c3ccc(Cl)cc3)cc2)c(=O)c1Br [TCMDC-137414]	77.4	
NC(=O)CNC(=O)CCCN=C(N)N [TCMDC-131667]	20.86	
O=C(Nc1ccc2oc(-c3ccc(Br)cc3)nc2c1)c1ccc([N+](=O)[O-])o1 [TCMDC-123698]	17.72	
Cc1[nH]c(C)c(-c2ccc(-c3cccc(C(F)(F)F)c3)nc2)c(=O)c1Br [TCMDC-135911]	22.21	
N#Cc1ccc2c(c1)CCN(CCC1CCC(Nc3ncnc4ccccc34)CC1)C2 (stereo not shown) [TCMDC-139358]	-22.56	
O=C(/C=C/c1ccc(C(F)(F)F)cc1)NCCCCCN1CCCN(C(=O)Nc2ccc(F)c(Cl)c2)CC1 [TCMDC-136107]	77.99	
CC(C)CCNC(=O)C1Cc2c([nH]c3ccc(Br)cc23)C2(CCN(CCc3ccccc3)CC2)N1 (stereo not shown) [TCMDC-141179]	47.91	
Cc1cc(C2CCN(CCCCNC(=O)c3ccc(-c4ccc(C(F)(F)F)cc4)cc3)CC2)c(C)cc1OCCOC1CCCCO1 (stereo not shown) [TCMDC-138802]	-43.58	
CCC(C)(C)c1ccc2nc(N)nc(N)c2c1C [TCMDC-137829]	-16.15	
Cc1cccc2[nH]c(-c3cccc(-c4ccc(NC(=O)Cc5cnc[nH]5)cc4)c3)nc12 [TCMDC-136951]	17.26	
CC1(C)N=C(NC(=O)Nc2ccc([N+](=O)[O-])cc2)N=C(N)N1OCc1cccc2ccccc12 [TCMDC-131582]	35.05	
Cc1cc(=O)c(-c2ccc(Oc3cccc(C(F)(F)F)c3)cc2)c(C)[nH]1 [TCMDC-137536]		72.24
CCOc1c(CCNCCCCNCCc2ccc3ccccc3c2OCC)ccc2ccccc12 [TCMDC-137759]	109.7	

Structure (SMILES)	% Inhibition [%]	% Inhibition (% Inhibition) [%]
CCOc1cc(/C=N/Nc2nc3ccccc3[nH]2)ccc1OCc1ccc([N+](=O)[O-])cc1 [TCMDC-124191]	-53.42	
CCN(CCCN1CCCCC1)c1cc(C)nc(Nc2ccc(C)cc2)n1 [TCMDC-132427]	-21.39	
CC(C)N=C(N)NN=Cc1ccc(Cl)c(Cl)c1 [TCMDC-138131]	-38.45	
NC(=O)c1ccccc1OCC(=O)Nc1cccc(-c2ccc(-c3nc4ccccc4[nH]3)cc2)c1 [TCMDC-132128]	7.419	
Cc1[nH]c(C)c(-c2ccc(OCCCCSc3ccncc3)cc2)c(=O)c1Br [TCMDC-135256]	73.89	
COc1ccc2ncc(Cl)c([C@H](O)CN3CCC(NCc4cc5c(cn4)OCCO5)CC3)c2c1 [TCMDC-135469]	53.55	
CNC(=O)COC(=O)c1c2c(nc3ccccc13)C(=Cc1ccc3c(c1)OCO3)CCC2 [TCMDC-123900]	4.246	
OC(c1ccccc1)C1CN(Cc2ccccc2)CCC1(O)c1ccccc1 (stereo not shown) [TCMDC-125518]	-9.589	
COc1ccc(Nc2cc(C)nc(NCc3ccc4c(c3)OCO4)n2)cc1 [TCMDC-136332]	81.18	
COc1ccc(NC(=O)C2c3ccccc3C(=O)N(C3CCCC3)C2c2cccs2)cc1OC (stereo not drawn) [TCMDC-124695]	88.1	
Cc1cc(=O)c(-c2ccc(Oc3cccc(C(F)(F)F)c3)cc2)c(C)[nH]1 [TCMDC-133308]		48.03
CC(C)(C)C1CCC(C(=O)c2ccc3ccccc3c2O)CC1 (stereo not shown) [TCMDC-137495]	11.22	
O=C(/C=C/C=C/c1ccc(Cl)c(Cl)c1)NCCCCCN1CCCC2CCCCC21 (stereo not drawn) [TCMDC-139469]	92.39	
COc1cc(NC(=O)/C=C/c2ccc(-c3ccccc3)cc2)ccc1OCCN(C(C)C)C(C)C [TCMDC-139961]	-1.594	
N#Cc1ccc(-c2ccc(C(=O)NCCCCN3CCC(c4ccc5c(c4OCC(N)=O)CCCC5)CC3)cc2)cc1 [TCMDC-138803]	73.12	
CN(Cc1cnc2nc(N)nc(N)c2n1)c1ccc(C(=O)NC(CCC(=O)O)C(=O)O)cc1 (stereo not shown) [TCMDC-123832]		33.25
O=C(Nc1ccc2nc3n(c(=O)c2c1)CCCCC3)C(=O)N1CCN(c2ccc(F)cc2)CC1 [TCMDC-125293]	-18.55	
C=CCC(C)n1ncc2c3c(N)nc(N)nc3ccc21 (stereo not shown) [TCMDC-137867]	-15.57	
C=CCc1cccc(CN2CCC(c3cc(=O)[nH]c(-c4ccccn4)n3)CC2)c1O [TCMDC-124851]	46.78	
Cc1cccc2nc(-c3ccc(-c4ccc(CN5CCN(c6ccc(C#N)cn6)CC5)cc4)s3)[nH]c12.O=C(O)C(F)(F)F [TCMDC-133116]	1.839	
COc1ccc2nccc([C@@H](O)CN3CCC(NCc4cc5cc([N+](=O)[O-])ccc5[nH]4)CC3)c2c1 [TCMDC-140693]	14.13	
COc1ccc2ncn(-c3ccc(C(N)=O)c(OCc4ccccc4C(F)(F)F)c3)c2c1 [TCMDC-134428]	48.51	
Cc1cc(N(C)C)nc(Nc2ccc(NC(=O)COc3ccccc3)cc2)n1 [TCMDC-124975]	-15.54	
CC[C@H]1CN2CC[C@H]1C[C@H]2[C@H](O)c1cc(-c2ccc(F)cc2)nc2ccc(OC)cc12 [TCMDC-141195]	81.45	
